Assay outcomes: PubChem, National Center for Advancing Translational Sciences (NCATS)
FLuc counter: firefly luciferase modulation, counter-screen for miR-21 project | P08659 | purified FLuc, Km substrates, luminescence inhibition | Potency, µM (top dose mostly 57.5 µM), for the others: at the top dose activity change, negative = inhibition, hits mostly inhibitors | 6.9% of 360,000 active | AID 588342;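 also: plate controls were vehicle for no effect and reference inhibitor for full effect; nearly all actives have a fitted effect of over 55% in size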
Target sequence (P08659 whole entry, looked up): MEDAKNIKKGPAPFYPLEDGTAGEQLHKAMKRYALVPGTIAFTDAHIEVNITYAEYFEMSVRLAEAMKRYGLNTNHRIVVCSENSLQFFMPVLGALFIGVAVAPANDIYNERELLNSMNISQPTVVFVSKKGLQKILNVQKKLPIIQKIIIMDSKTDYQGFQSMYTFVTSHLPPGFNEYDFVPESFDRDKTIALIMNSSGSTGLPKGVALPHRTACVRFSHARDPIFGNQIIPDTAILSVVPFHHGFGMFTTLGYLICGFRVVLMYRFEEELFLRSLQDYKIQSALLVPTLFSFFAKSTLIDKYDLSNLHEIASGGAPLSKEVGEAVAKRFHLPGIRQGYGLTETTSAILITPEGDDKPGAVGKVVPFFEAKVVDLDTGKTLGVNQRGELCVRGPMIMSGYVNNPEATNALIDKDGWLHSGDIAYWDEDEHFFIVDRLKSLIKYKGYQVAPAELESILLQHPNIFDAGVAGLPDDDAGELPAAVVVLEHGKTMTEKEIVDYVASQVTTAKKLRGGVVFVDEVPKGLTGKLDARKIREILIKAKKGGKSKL
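Biochemical qHTS of compounds, final roughly 60 µM downward over six points, against 10 nM purified firefly luciferase using Km concentrations of substrates (10 uM D-luciferin, 10 uM ATP) in Tris acetate pH 7.5 buffer; luminescence output.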
SMN2 splice enh: SMN2 splice variant enhancement. HEK293 SMN2-luciferase splicing reporter, luminescence, 30-36 h. Potency, µM (series often up to 46.1 µM), for inactives: top-dose activity change, positive = activation, hits mostly activators. 2.8% of 210,000 active. AID 1458; also: % of control where 0% means no effect; nearly all actives have a fitted effect of over 55% in size
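HEK293 cells carry an SMN2 […]–luciferase reporter in which exon 7 inclusion puts luciferase in frame. Cells were plated 10-12 h before compound addition, then incubated 30-36 h at 37C. ONE-Glo luminescence was read; sodium butyrate at 4.5 mM final served as control.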
ELG1 repair inh: ELG1-dependent DNA repair inhibition; HEK293T ELG1-luciferase reporter, luminescence, 16 h; DNA damage induced by 5-fluorouridine; Potency, µM (series often up to 46.1 µM), for inactives: top-dose activity change, negative = inhibition, usual class: inhibitors; 2.3% of 330,000 active; AID 504467; also: % is scaled to controls: 0 for no effect and ±100 for the full control effect; nearly all actives have a fitted effect of over 55% in size
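Cells (2,000 per well) received 5-fluorouridine plus test compound or DMSO and were incubated 16 hr at 37 °C, 5% CO2. Luciferase activity was read by luminescence 30 min after ONE-Glo addition; signal suppression marked inhibition of damage-induced ELG1 function.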
NPC1 promoter act: NPC1 promoter activation; Huh7 NPC1 promoter luciferase reporter, 24 h; Potency, µM (series often up to 9.22 µM), without a hit: at the highest dose activation, hits mostly activators; 2.4% of 320,000 active; also: % of control where 0% means no effect; nearly all actives have a fitted effect of over 60% in size
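Compounds in DMSO were transferred onto Huh7 NPC1-luciferase reporter cells pre-incubated 2 h; after 24 h at 37 °C, Amplite reagent was dispensed and luminescence recorded 10 min later.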
Rab9 prom act: activators of Rab9 promoter. Huh7 Rab9 promoter-luciferase reporter, luminescence, 24 h. Potency, µM (doses to about 9.22 µM), inactives show at the top dose activation, negative = inhibition, most hits filed as activators. 2.8% of 320,000 active. AID 485297; also: % of control where 0% means no effect; nearly all actives have a fitted effect of over 60% in size
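Stable Rab9-luc Huh7, 1500 cells/well, 2 h settle; cmpd in DMSO, 24 h, 37 °C/5% CO2; luciferase reagent 10 min RT; luminescence.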
ELG1 genotox: inducers of genotoxicity in HEK293T ELG1-luciferase cells; AID 504466; Potency, µM (doses to about 46 µM), without a hit: at the highest dose activity change, positive = activation, most hits filed as activators; HEK293T ELG1-luciferase reporter, luminescence, 16 h; 1.3% of 330,000 active; also: % of control where 0% means no effect; nearly all actives have a fitted effect of over 60% in size
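16 hr compound incubation (37 °C, 5% CO2) of HEK293T cells carrying luciferase-tagged ELG1; luciferase then measured by ONE-Glo luminescence after 30 min at RT.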
Active calls of the source: *; u = inconclusive; x = no result given; ! = not confirmed by another sample; [ ] = another dose, or the depositor's remark. Most compounds without a hit are left out; they make up all but 9.4% or so of the library. Calls follow the shape of the dose curve; as a rule, active = well fitted curve in the direction sought with a large enough effect; inconclusive = small, poorly fitted or top-dose-only effect, or another doubt; inactive = no such curve, though single readings can be large; an effect the other way counts as inactive or inconclusive. Potency is read from the fitted curve at half-maximal effect.

SMILES | FLuc counter | SMN2 splice enh | ELG1 repair inh | NPC1 promoter act | Rab9 prom act | ELG1 genotox
Cc1cc(Cl)ccc1NC(=O)CCC(=O)N/N=C/c1cc([N+](=O)[O-])ccc1O | -13.4% | -18.9% | 7.3µM* | -6.1% | 2.0% | 7.0%
CCOc1ccc(NC(=O)Nc2ccon2)cc1 | 23.9µM* | x | u | 25.3% | u | u
Cn1c(=O)n(C)c2cc3[nH]cnc3cc21 | 0.3% | x | u | -4.2% | 11.9% | 5.8%
Cc1ccc(CN2CCN(Cc3cccc4c3OCO4)CC2CCO)cc1 (stereo not given) | 1.0% | x | 1.7% | -5.9% | -2.0% | -2.6%
O=C(Cc1ccccc1)Nc1ccc2[nH]ncc2c1 | -18.4% | x | u | 8.8% | 0.7% | -5.1%
COc1ccc(Nc2nc3ccc(OC)cc3s2)cc1 | 10.7µM* | 12.6µM* | u | u | 2.24µM* | u
COc1ccc(C(=O)NNC2=Nc3cccc4cccc2c34)cc1 | -7.2% | -6.6% | -9.2% | 10.1% | 16.9% | 2.8%
C=CC1=C2C=C(C3CC3)N(C3CCCCC3)C=C2C(=O)C(C)(OC(=O)c2ccco2)C1=O (stereo not given) | x | 8.4%[9.22 µM] | x | x | x | x
Cc1ccc2nc(/C(C#N)=C\c3ccc(N4CCCCC4)c([N+](=O)[O-])c3)[nH]c2c1 | -16.7% | 10.0% | x | x | x | x
COC(=O)c1ccc(COc2ccc(/C=N/NC(N)=S)cc2)o1 | -2.6% | x | 14.6µM* | 0.4% | -3.7% | -1.9%
NC1=NC(=O)/C(=C/c2ccc(Br)cc2)S1 | -12.5% | x | u | 2.6% | 0.1% | 0.7%
COc1ccc(-c2cc(C(=O)N3CCCc4ccccc43)no2)cc1 | 6.01µM* | -2.7% | u | u | u | -0.4%
CC(=O)c1ccc(NC(=O)NC2CCCCCCC2)cc1 | 12µM* | x | u | 1.58µM* | 1.78µM* | 8.2µM*
c1ccc(-c2ncc3c(ccc4ccccc43)n2)cc1 | 0.0849µM* | 0.501µM* | u | 3.98µM* | 0.794µM* | 0.651µM*
COc1ccc(O)c(C(=O)CC(=O)c2ccccc2C)c1 | u | x | u | u | 3.16µM* | u
CN1C(=O)/C(=C\C(=O)c2cccs2)c2ccccc21 | 19µM* | -19.7% | u | 4.0% | -10.2% | -12.8%
CC1CCc2c(sc(NC(=O)CCc3nc4ccccc4c(=O)[nH]3)c2C#N)C1 (stereo not given) | -0.6% | x | 12.0% | -5.5% | -2.5% | 8.3%
Cc1ccc2nc(-c3cccc(NC(=O)c4ccc(Br)o4)c3)oc2c1 | 2.69µM* | 16.3% | x | x | x | x
CN(c1nnc(NC(=O)Nc2ccc(Br)cc2)s1)C1CCCCC1 | 6.4% | x | x | x | x | x
S=C(Nc1ccc(Cl)cc1)c1nc2ccccc2s1 | 6.75µM* | u | u | 3.98µM* | 3.55µM* | 11.3%
Cc1ccccc1Nc1c(-c2ccc(N3CCOCC3)cc2)nc2ccc(Cl)cn12 | 2.39µM* | 4.0% | x | x | x | x
Cc1ccc(C)c(NC(=O)CSc2c3c(nc4ccc(Cl)cc24)CCCC3)c1 | 3.6% | -8.8% | x | x | x | x
CN=CC1=C(O)c2ccccc2C1=O | 2.9% | 17.3% | 18.2% | 3.8% | 0.4% | 11.2%
O=c1c(O)c(-c2ccccc2)oc2ccccc12 | x | -36.2% | x | x | x | x
COc1cc(/C=C/c2ccc3cccc(O)c3n2)c(Br)cc1O | u | x | u | -1.4% | 3.3% | u
SMILES | FLuc counter | SMN2 splice enh | ELG1 repair inh | NPC1 promoter act | Rab9 prom act | ELG1 genotox
Cc1cc(C)c(NC(=O)COC(=O)c2cccc3c2C(=O)c2ccccc2C3=O)c(C)c1 | -1.1% | -7.0% | 13µM* | 0.1% | -8.6% | -2.0%
O=C(NC(=S)Nc1ccccn1)c1cccc([N+](=O)[O-])c1 | 23.9µM* | x | u | 1.26µM* | 1.58µM* | u
COc1cc(NC(=O)CCCOc2cc(=O)n(C)c3ccccc23)cc(OC)c1OC | -5.6% | 26.5% | x | x | x | x
CC1(C)OC(=O)C(=Cc2ccc(-c3ccc(Cl)c(C(=O)O)c3)o2)C(=O)O1 | 15.1µM* | 9.9% | -1.3% | -4.1% | -1.4% | -2.0%
Cc1ccc2nc(-c3cc(N)cc(N)c3)oc2c1 | 0.379µM* | u | u | u | u | 7.0%
CCOC(=O)c1cc(/C(C)=N/OC(=O)c2ccc(Cl)cc2)on1 | 0.1% | x | -2.5% | 0.7% | 1.5% | 0.1%
Cc1ccc(NC(=O)C2CCCN(c3nnc(C)c4c(C)n(-c5ccccc5)nc34)C2)c(Cl)c1 (stereo not given) | -6.6% | x | x | x | x | x
COc1ccc2sc(NCc3ccccc3)nc2c1 | 6.01µM* | x | u | 2.24µM* | 3.55µM* | u
CCc1ccc2occ(CC(=O)Nc3ccc(OC)c(Cl)c3)c2c1 | -19.3% | 4.5% | x | x | x | x
CC1=C(C(=O)NCc2ccc(C)cc2)C2(CCCCC2)OC1=O | -8.3% | x | x | x | x | x
CCc1cc2c(Sc3nc4ccccc4s3)ncnc2s1 | 10.7µM* | x | -13.0% | -22.7% | -2.5%[1.84 µM] | 0.3%
Nc1ccc(S(=O)(=O)NC2(C(F)(F)F)NC(=O)N(c3cccc(Cl)c3)C2=O)cc1 (stereo not given) | -3.7% | -27.4% | x | x | x | x
COc1cc(OC)c(NC(=O)CSc2nccn2C)cc1Cl | 0.8% | -8.7% | x | x | x | x
Cn1cc(Cl)c(C(=O)Nc2nc3ccccc3s2)n1 | 0.953µM* | 1.78µM* | u | u | u | 0.461µM*
NCCSCCc1ccccc1 | x | -10.1%[9.22 µM] | x | x | x | x
COC(=O)c1ccccc1NC(=O)CSc1nc2ccccc2nc1Cc1ccc(F)cc1 | -2.3% | x | x | x | x | x
Cc1ccc(S(=O)(=O)N2CCOCC2)cc1C(=O)NCCN1C(=O)S/C(=C\c2ccccc2Cl)C1=O | u | -6.9% | 20.6µM* | -0.5% | -0.8% | -1.9%
CCOc1ccc(NS(=O)(=O)c2ccc3[nH]cc(C(=O)NCCOC)c(=O)c3c2)cc1 | 10.7µM*! | 12.6µM*! | u | 2.51µM* | 2µM* | u
Cc1c(CNC(C)CCc2ccccc2)c(C(=O)O)c(C)n1Cc1ccc(F)cc1 (stereo not given) | -0.3% | 1.4% | x | x | x | x
COc1ccc(/C=C/c2ccncc2)cc1 | 12µM* | u | u | 3.55µM* | 2.82µM* | u
O=C(COc1ccccc1C(=O)Nc1ccccc1)c1ccc(F)cc1 | 3.0% | -9.2% | 2.9% | -4.9% | -1.6% | 2.2%
CC1(C)C(=O)Nc2ccccc2N1C(=O)COC(=O)c1ccc(Cl)c(S(=O)(=O)NCc2ccccc2)c1 | 1.9% | -3.0% | 20.6µM* | -0.4% | -3.4% | -15.0%
CCc1ccc2oc(-c3cccc(NC(=O)C(C)(C)Oc4ccc(Br)cc4)c3)nc2c1 | 2.13µM* | 5.01µM* | x | x | x | x
O=S(=O)(c1ccc(Cl)c(NC(=S)N/N=C/c2ccc(O)cc2)c1)N1CCOCC1 | 16.9µM* | -62.8% | 23.1µM* | -6.7% | 1.0% | -6.0%
